Assay outcomes deposited in PubChem BioAssay by National Center for Advancing Translational Sciences (NCATS).
HCMV antiviral: blocks human cytomegalovirus replication; activity change, negative = inhibition, % at 57.5 µM; AID 1259415; hit rate 4.5% among 410,000; HFF cells, HCMV-luciferase reporter, 72 h; hits give low values; in the data active = activity change below about -60%; inconclusive = no clear call, values can overlap the other calls; inactive = above about -39%
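Luciferase read-out from HCMV-luciferase-infected HFFs (MOI 1 PFU/cell) 72 h post infection at 37C; compounds added after 16 h cell attachment; activity normalized between buffer-only basal and Salinomycin (10uM) inhibitor controls.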
LASV entry inh: inhibitors of Lassa virus binding or cell entry; Potency, µM (titrated, usually from 37.9 µM), for the others: at the top dose activity change, negative = inhibition, actives largely listed as inhibitors; hit rate 1.2% among 300,000; Lassa virus pseudotype entry inhibition, cell reporter; calls by dose curve; tested in HEK293 cells; also: potency is read from the fitted curve at half-maximal effect; nearly all actives have a fitted effect of over 50% in size
VACV mCherry inh: inhibitors of vaccinia virus infection (mCherry reporter signal); hit rate 0.63% among 310,000; Vaccinia virus mCherry reporter infection, fluorescence; Potency, µM (top dose mostly 36.5 µM), for inactives: at the highest dose activity change, negative = inhibition, most hits filed as inhibitors; calls by dose curve; tested in A549 cells; also: potency is read from the fitted curve at half-maximal effect; nearly all actives have a fitted effect of over 35% in size
FMDV antiviral: foot and mouth disease virus antiviral activity; hit rate 1.2% among 410,000; AID 1159524; Potency, µM (highest dose often 57.9 µM), inactives show at the highest dose activity change, negative = inhibition, usual class: inhibitors; FMDV antiviral cell-based qHTS; calls by dose curve; tested in HEK293T cells; also: read-out not given here; potency is read from the fitted curve at half-maximal effect; nearly all actives have a fitted effect of over 45% in size
VACV Venus inh: inhibitors of vaccinia virus (Venus reporter). Vaccinia virus Venus reporter expression, fluorescence. Potency, µM (doses to about 36.5 µM), inactives show at the top dose activity change, negative = inhibition, most hits filed as inhibitors. hit rate 0.46% among 330,000; calls by dose curve; tested in A549 cells; also: potency is read from the fitted curve at half-maximal effect; nearly all actives have a fitted effect of over 30% in size
Marburg entry inh: Marburg virus entry inhibition | Marburg virus pseudotyped entry inhibition, cell reporter | Potency, µM (series often up to 37.8 µM), without a hit: top-dose activity change, negative = inhibition, usual class: inhibitors | hit rate 1.8% among 300,000; calls by dose curve; tested in HEK293 cells; also: potency is read from the fitted curve at half-maximal effect
The depositor's hits bear a star; i = inactive; ? = inconclusive; nt = not tested or not shown; [ ] = dose if it differs, or a comment. Sampled rows, rich in hits. Any-hit rate of the full collection: about 6.5%. % is scaled to controls: 0 for no effect and ±100 for the full control effect.

SMILES | HCMV antiviral | LASV entry inh | VACV mCherry inh | FMDV antiviral | VACV Venus inh | Marburg entry inh
O=C(NCc1ccco1)c1ccc2c(c1)N(Cc1ccccc1)C(=O)CS2 | ? | ? | -15% | -14% | -11% | ?
CCOCCCNC(=O)c1ccc(-n2c(-c3ccccc3)cc3c2CCC(C)C3)cc1 (stereo not given) | -93* | -1%[46.1 µM] | -19% | -24% | -15% | nt
Cc1ccc([N+](=O)[O-])cc1NC(=O)c1ccc2c(c1)OCO2 | 7 | -6% | -3% | 5% | 2% | 2%[46.1 µM]
CCOC(=O)c1cc(NC(=O)c2ccccc2)c(=O)n2c1oc1ccccc12 | -71* | nt | 10µM* | -11% | 7.9µM* | nt
O=[N+]([O-])c1cccc(CN2CCN(Cc3ccc(Cl)cc3)CC2)c1 | -77* | -21% | -14% | ? | -10% | -1%[46.1 µM]
CCCN1[C@@H]2c3ccc(-c4ccccc4)c(=O)n3C[C@@H]2[C@@H](CO)[C@@H]1C(=O)N[C@@H](C)c1ccccc1 | 7 | nt | nt | nt | nt | nt
COc1ccc(CN2CCN(C(C)=O)CC2)cc1OC1CCN(C(=O)c2ccc3ccccc3n2)CC1 | nt | nt | -4% | 12% | 6% | nt
CCOC(=O)CN(c1ccccn1)S(=O)(=O)c1ccccc1 | 54 | 18% | -18% | 13% | -10% | 24%
Oc1cccc2c(NC(=S)Nc3ccc(OC(F)F)cc3)cccc12 | -99* | ? | ? | ? | 4% | ?
O=C(CCC(=O)N1CCOc2ccc(Cl)cc21)NCCCN1CCN(c2ccccc2F)CC1 | -24 | nt | ? | ? | -11% | nt
COc1ccc(C2=Nn3c(nnc3-c3ccncc3)SC2)cc1 | -37 | -19% | nt | 4% | nt | ?
Cc1ccc(NC(=S)NCCc2c[nH]c3ccccc23)c(C)c1 | -90* | nt | nt | 14% | nt | nt
c1ccc(-n2cnc3cc(NCc4ccco4)ccc32)cc1 | -86* | ? | -27% | 65% | ? | -2%[46.1 µM]
COc1ccc(-c2cn(-c3ccccc3)c3[n+]2CCS3)cc1 | -100* | ? | -2% | ? | -18% | ?
CCCN(CC(=O)Nc1ccccc1C)C(=O)C1CC(=O)N(Cc2ccccc2)C1 (stereo not given) | -98* | -11% | -15% | 16% | -14% | 10%
Cc1ccc(S(=O)(=O)N(C)Cc2ccc(C(=O)N/N=C/c3ccc(OC(F)F)cc3OC(F)F)cc2)cc1 | ? | ? | -13% | 6.3µM* | -23% | ?
COc1ccc(NC(=O)COc2cccc3c2OC(C)(C)C3)cc1OC | ? | nt | nt | 22µM* | nt | nt
CCCCOc1ccc(C2c3c(-c4ccccc4O)n[nH]c3C(=O)N2Cc2ccncc2)cc1OC (stereo not given) | 7 | ? | -16% | 8% | -22% | ?
Cc1ccc(S(=O)(=O)N2CCN(c3ccccc3)CC2)c(C)c1 | 35 | nt | nt | -13% | nt | nt
CSCC[C@@H](C(=O)NCCCCCCCCCCC(=O)N1CCN(C(=O)OC(C)(C)C)CC1)n1cc(CCO)nn1 | 0 | nt | -2% | ? | -21% | nt
COc1ccc(Nc2ncnc3scc(-c4ccc(OC)cc4)c23)cc1 | ? | ? | ? | ? | -29% | 7.3µM*
Cc1cc(C)c(OCC(=O)N(Cc2ccc(N(C)C)cc2)CC2CCCO2)c(C)c1 (stereo not given) | -19 | ? | -15% | 5% | -21% | -20%[46.1 µM]
CC1CC(C)CN(c2ncc3c(n2)CC(c2ccccc2Cl)CC3=O)C1 (stereo not given) | -5 | 10µM* | nt | ? | 8% | ?
COC(=O)c1sccc1NC(=O)CC1C(=O)NCCN1C(=O)Nc1cc(Cl)ccc1OC (stereo not given) | 6 | -1%[46.1 µM] | -8% | -7% | 10% | ?
O=C(CN1CCN(c2ccccc2)CC1)N1N=CCC1c1ccccc1 (stereo not given) | -7 | 5% | nt | -4% | -11% | -2%
Cc1cc(=O)n(CC(=O)N2CCN(c3ccc(F)cc3)CC2)c2c1c(C)nn2C | -30 | ? | -2% | 28µM* | -23% | nt
